The panel holds about 83,000 compounds, 20% with a hit somewhere; the sample as a whole holds those more often.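 The endpoint reported here, percent growth, reads 100 for growth as untreated, 0 for no net growth and -100 for all cells dead.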
Legend:
Assay in all cases: NCI-60 one-dose screen, 48 h (100 = growth as untreated, 0 = no growth, -100 = all killed); active = growth percent below 10; inactive = the rest
HCT-15 colon = details: 10 µM unless noted
HT29 colon = details: 10 µM unless noted
SNB-75 CNS = details: 10 µM unless noted
SNB-19 CNS = details: 10 µM unless noted
U251 CNS = details: 10 µM unless noted
PC-3 prostate = details: 10 µM unless noted
SK-MEL-5 melanoma = details: 10 µM unless noted
UACC-62 melanoma = details: 10 µM unless noted
LOX IMVI melanoma = details: 10 µM
SK-MEL-28 melanoma = details: 10 µM unless noted
SK-MEL-2 melanoma = details: 10 µM unless noted
EKVX NSCLC = details: 10 µM unless noted
SN12C renal = details: 10 µM unless noted
UO-31 renal = details: 10 µM unless noted
TK-10 renal = details: 10 µM unless noted
ACHN renal = details: 10 µM unless noted
CAKI-1 renal = details: 10 µM unless noted
A498 renal = details: 10 µM unless noted
CCRF-CEM leukemia = details: 10 µM unless noted
MOLT-4 leukemia = details: 10 µM unless noted

Measured: growth

CCOc1ccc2c(c1)c(C)cc(C)[n+]2CC
inactive: HCT-15 colon 112% | HT29 colon 81.8% | SNB-75 CNS 71.2% | SNB-19 CNS 64.8% | U251 CNS 45.7% | PC-3 prostate 48.7% | SK-MEL-5 melanoma 78.3% | UACC-62 melanoma 92.8% | LOX IMVI melanoma 73.8% | SK-MEL-28 melanoma 102% | SK-MEL-2 melanoma 97.9% | EKVX NSCLC 35.9% | SN12C renal 64.6% | UO-31 renal 65.9% | TK-10 renal 97% | ACHN renal 94.1% | CAKI-1 renal 86.2% | A498 renal 88.9% | CCRF-CEM leukemia 71.2% | MOLT-4 leukemia 64.6%

CN1CCCN(C(c2ccccc2)c2ccc(Cl)cc2)CC1 (stereo not given)
inactive: HCT-15 colon 85.9% | HT29 colon 86.6% | SNB-75 CNS 59% | SNB-19 CNS 117% | U251 CNS 97.2% | PC-3 prostate 86.5% | SK-MEL-5 melanoma 94.8% | UACC-62 melanoma 106% | LOX IMVI melanoma 89.4% | SK-MEL-28 melanoma 103% | SK-MEL-2 melanoma 117% | EKVX NSCLC 94.8% | SN12C renal 101% | UO-31 renal 76.3% | TK-10 renal 78.3% | ACHN renal 98.7% | CAKI-1 renal 77.5% | A498 renal 56.1% | CCRF-CEM leukemia 103% | MOLT-4 leukemia 89.5%

CC(C)(CC(=O)O)CC(=O)O
inactive: HCT-15 colon 105% | HT29 colon 101% | SNB-75 CNS 90.2% | SNB-19 CNS 99.2% | U251 CNS 109% | PC-3 prostate 101% | SK-MEL-5 melanoma 97.7% | UACC-62 melanoma 98.7% | LOX IMVI melanoma 104% | SK-MEL-28 melanoma 99.2% | SK-MEL-2 melanoma 107% | EKVX NSCLC 97.4% | SN12C renal 97.2% | UO-31 renal 94% | TK-10 renal 96.5% | ACHN renal 104% | CAKI-1 renal 97.7% | A498 renal 93.7% | CCRF-CEM leukemia 105% | MOLT-4 leukemia 100%

COc1cccc(C(=O)NNC(=O)c2cccc3ccccc23)c1
inactive: HCT-15 colon 100% | HT29 colon 98.2% | SNB-75 CNS 98.7% | SNB-19 CNS 110% | U251 CNS 102% | PC-3 prostate 106% | SK-MEL-5 melanoma 107% | UACC-62 melanoma 128% | LOX IMVI melanoma 98.5% | SK-MEL-28 melanoma 117% | SK-MEL-2 melanoma 107% | EKVX NSCLC 106% | SN12C renal 108% | UO-31 renal 97% | TK-10 renal 120% | ACHN renal 106% | CAKI-1 renal 102% | A498 renal 105% | CCRF-CEM leukemia 104% | MOLT-4 leukemia 98.8%

C[C@H](CCC[C@H](C)OS(=O)(=O)c1ccccc1)OS(=O)(=O)c1ccccc1
inactive: HCT-15 colon 101% | HT29 colon 111% | SNB-75 CNS 88% | SNB-19 CNS 94.5% | U251 CNS 108% | PC-3 prostate 108% | SK-MEL-5 melanoma 114% | UACC-62 melanoma 89.8% | LOX IMVI melanoma 101% | SK-MEL-28 melanoma 118% | SK-MEL-2 melanoma 98.8% | EKVX NSCLC 95.2% | SN12C renal 99.3% | UO-31 renal 78.8% | TK-10 renal 103% | ACHN renal 106% | CAKI-1 renal 92.6% | A498 renal 133% | CCRF-CEM leukemia 120% | MOLT-4 leukemia 115%

Cc1cc2nc(C)c(C)nc2cc1C
inactive: HCT-15 colon 107% | HT29 colon 108% | SNB-75 CNS 99.4% | SNB-19 CNS 111% | U251 CNS 98.3% | PC-3 prostate 81.4% | SK-MEL-5 melanoma 95.3% | UACC-62 melanoma 99.5% | LOX IMVI melanoma 97.2% | SK-MEL-28 melanoma 110% | SK-MEL-2 melanoma 113% | EKVX NSCLC 98.4% | SN12C renal 115% | UO-31 renal 78.2% | TK-10 renal 118% | ACHN renal 90.7% | CAKI-1 renal 81.8% | A498 renal 114% | CCRF-CEM leukemia 102% | MOLT-4 leukemia 106%

O=C(O)Cc1ccccn1
inactive: HCT-15 colon 99.7% | HT29 colon 103% | SNB-75 CNS 103% | SNB-19 CNS 101% | U251 CNS 99% | PC-3 prostate 102% | SK-MEL-5 melanoma 104% | UACC-62 melanoma 106% | LOX IMVI melanoma 113% | SK-MEL-28 melanoma 106% | SK-MEL-2 melanoma 106% | EKVX NSCLC 109% | SN12C renal 112% | UO-31 renal 95.1% | TK-10 renal 105% | ACHN renal 105% | CAKI-1 renal 93.9% | A498 renal 94.4% | CCRF-CEM leukemia 101% | MOLT-4 leukemia 89.3%

CCNc1ccc2ccccc2c1N=Nc1ccc(N=Nc2ccccc2)cc1
inactive: HCT-15 colon 104% | HT29 colon 112% | SNB-75 CNS 100% | SNB-19 CNS 112% | U251 CNS 109% | PC-3 prostate 87.1% | SK-MEL-5 melanoma 87.5% | UACC-62 melanoma 72.6% | LOX IMVI melanoma 93.1% | SK-MEL-28 melanoma 120% | SK-MEL-2 melanoma 64.6% | EKVX NSCLC 98.5% | SN12C renal 96% | UO-31 renal 71.1% | TK-10 renal 128% | ACHN renal 95.2% | CAKI-1 renal 107% | A498 renal 137% | CCRF-CEM leukemia 95.8% | MOLT-4 leukemia 82.2%

Source: PubChem BioAssay (NCI)
